DRD3 antagonist: qHTS of D3 Dopamine Receptor Antagonist: qHTS; D(3) dopamine receptor (Homo sapiens), P35462; D3R cells, DiscoveRx beta-arrestin luminescence, antagonist mode; stronger effect = lower value; max response, negative = inhibition, %; actives 2.5% (n = 360,000); in the data active = max response below about -50%; inconclusive = no clear call, values can overlap the other calls; also: % is scaled to controls: 0 for no effect and ±100 for the full control effect
Target sequence (P35462 whole entry, looked up): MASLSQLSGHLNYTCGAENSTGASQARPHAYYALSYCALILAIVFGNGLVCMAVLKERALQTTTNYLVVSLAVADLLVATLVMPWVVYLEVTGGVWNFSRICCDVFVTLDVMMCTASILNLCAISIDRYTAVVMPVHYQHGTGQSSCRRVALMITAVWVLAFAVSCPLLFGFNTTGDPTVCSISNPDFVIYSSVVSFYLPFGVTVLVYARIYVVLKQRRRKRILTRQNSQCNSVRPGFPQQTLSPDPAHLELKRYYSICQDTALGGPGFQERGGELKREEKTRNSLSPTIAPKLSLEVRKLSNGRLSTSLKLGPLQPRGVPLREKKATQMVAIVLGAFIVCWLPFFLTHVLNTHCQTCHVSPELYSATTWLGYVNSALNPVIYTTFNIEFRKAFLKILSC
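Cells expressing the human receptor were seeded at 1500 cells/well, incubated overnight at 37 degrees C in 5% CO2, then exposed to library compounds with dopamine controls for 90 minutes at 37 degrees C before luminescent detection.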
GLP-1R inv ag: qHTS of GLP-1 Receptor Inverse Agonists (Inhibition Mode); Potency, µM (highest dose often 38.3 µM), without a hit: at the highest dose activity change, negative = inhibition, hits mostly inhibitors; Glucagon-like peptide 1 receptor (Homo sapiens), P43220; HEK293 GLP-1R CRE-luciferase, luminescence, 24 h; GLP-1R form is constitutively active; actives 1.6% (n = 410,000); also: potency is read from the fitted curve at half-maximal effect; % is scaled to controls: 0 for no effect and ±100 for the full control effect; nearly all actives have a fitted effect of over 55% in size
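Readout was luciferase luminescence, measured 12 min after detection reagent at room temperature. Beforehand, GLP-1R reporter HEK293 cells had sat 12 h, then received compounds for 24 hr at 37 deg C.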
GLP1R ag: qHTS of GLP-1 Receptor Agonists | Glucagon-like peptide 1 receptor (Homo sapiens), P43220 | HEK293 GLP-1R CRE-luciferase, luminescence, 4-6 h; cells express a hypersensitive GLP-1R form | Potency, µM (series often up to 45.6 µM), for inactives: at the highest dose activation, hits mostly activators | actives 0.007% (n = 380,000) | AID 624172, 2012; also: potency is read from the fitted curve at half-maximal effect; % of control where 0% means no effect
ClpP mod: qHTS Assay for Activators of ClpP. ATP-dependent Clp protease proteolytic subunit (Bacillus subtilis (strain 168)), P80244. purified B. subtilis ClpP, FRET peptide cleavage, 20 min. Potency, µM (top dose mostly 57.5 µM), without a hit: top-dose activity change, negative = active. actives 1.9% (n = 340,000). AID 651965, 2013; active = well fitted falling curve with a large enough effect; inconclusive = small, poorly fitted or top-dose-only effect; inactive = no such curve, though single readings can be large or run the other way; also: potency is read from the fitted curve at half-maximal effect; the source files actives as falling curves though it sought activators and does not explain the sign; nearly all actives have a fitted effect of over 65% in size
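ClpP 10 microg/mL final, pH 8 Tris/KCl buffer with BSA, glycerol, Tween-20; compound pinned in; FRET-FV substrate; RT 20 min; Ex320/Em430; ΔFRET vs ADEP 5.8 microM, DMSO, no enzyme.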
DRD3 agonist: qHTS of D3 Dopamine Receptor Agonist: qHTS. D(3) dopamine receptor (Homo sapiens), P35462. D3R DiscoveRx beta-arrestin cells, luminescence, 90 min. max activation, %. actives 0.58% (n = 410,000); in the data active = max activation above about 30%; also: 0% is about no effect
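Agonist mode: compounds and dopamine controls were applied to plated cells for 90 min at 37 degrees C after an overnight attachment at 1500 cells/well. Luminescent read-out followed 30 - 60 minutes at room temperature with DiscoveRx detection reagent.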
GLP1R cytotox: qHTS of GLP-1 Receptor Inverse Agonists: Cytotox Screen; HEK293 cAMP-luciferase reporter cells, luminescence, 24 h; AID 624418, 2012; Potency, µM (highest dose often 38.3 µM), without a hit: at the highest dose activity change, negative = inhibition, hits mostly inhibitors; actives 0.13% (n = 410,000);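 also: loss of luciferase light is scored as toxicity; potency is read from the fitted curve at half-maximal effect; % is scaled to controls: 0 for no effect and ±100 for the full control effect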
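Quantitative HTS format, 1536 wells, 200 cells/uL seeded. Compounds: 23 nL, 24 h, 37 °C. Detection: luciferase reagent, luminescence at 12 min RT; decreased signal taken as cytotoxic.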
Numbers without * were called inactive; u = inconclusive; x = no result given. A selection: hits, their analogues and other compounds. The true share with any hit is near 5.7%. Unless noted, calls follow the shape of the dose curve; as a rule, active = well fitted curve in the direction sought with a large enough effect; inconclusive = small, poorly fitted or top-dose-only effect, or another doubt; inactive = no such curve, though single readings can be large; an effect the other way counts as inactive or inconclusive.

SMILES | DRD3 antagonist | GLP-1R inv ag | GLP1R ag | ClpP mod | DRD3 agonist | GLP1R cytotox
CCCCN(C)CCNC(=O)c1cc2c(-c3cccc(OC)c3)nn(C)c2s1 | -78.1* | u | 4.1% | x | -18.9 | -22.2%
COc1ccc(NC(=O)C2Cc3c(-c4cccc(F)c4)ccnc3O2)cc1OC (centres undefined) | 32.6 | -3.3% | 25.7% | -1.0% | 8.6 | -15.2%
COc1cc(OC)c(NC(=O)c2cn(C3CCCC3)c(=O)c3c2c2ccccc2n3C)cc1Cl | x | 11.4% | x | -2.7% | 5.5 | 7.3%
Cc1cc(C)nc(SCC(=O)Nc2ccc3c(c2)OCO3)n1 | 5.0 | 1.2% | 0.0% | -0.1% | -18.3 | -6.0%
Cc1ccc(CNC(=O)CCCn2c(=O)c3ccccc3n(Cc3ccccc3C)c2=O)cc1 | x | -5.5% | 0.8% | -5.1% | 7.8 | -3.8%
CC(NCC(O)COc1ccccc1)C1COc2ccccc2O1 (centres undefined) | -85.4* | u | 30.0% | 1.2% | -3.6 | -7.6%
N#CC1=C2N=C(N)c3ccccc3N2C2=C(C(=O)CCC2)C1c1ccccc1F (centres undefined) | 7.8 | 8.9% | 2.3% | -1.4% | 4.4 | -11.6%
CCOC(=O)c1ccc(NC(=O)c2nc[nH]c2C(=O)NCCNC(=O)c2[nH]cnc2C(=O)Nc2ccc(C(=O)OCC)cc2)cc1 | 10.2 | -1.9% | 4.1% | -2.3% | 28.5 | -6.1%
CCOC(=O)Cc1csc(NC(=O)c2ccc(S(=O)(=O)N3CCCCC3)cc2)n1 | 13.6 | -7.7% | 0.9% | -1.1% | 36.1* | -0.4%
CCCCc1n[nH]c2c1/C(=N/O)CC(c1ccccc1)C2 (centres undefined) | -13.5 | u | 0.1% | 17.8µM* | 7.8 | -15.8%
COC(=O)c1ccccc1NC(=O)CSc1nnnn1C1CCCCC1 | 21.7 | -7.5% | 7.9% | -6.4% | -5.0 | 2.0%
O=C(c1nn2c(C(F)(F)F)cc(-c3ccc(F)cc3)nc2c1Cl)N1CCOCC1 | 10.2 | -16.1% | 1.1% | -4.1% | 4.1 | 0.9%
COc1ccc(CCn2c(=O)c3cccnc3n(CC(=O)Nc3ccc(C)c(F)c3)c2=O)cc1OC | x | -16.5% | x | -2.2% | -8.4 | -6.7%
Cc1ccc(NC(=O)CC2SC(=O)N(c3ccccc3)C2=O)cc1 (centres undefined) | 17.9 | -10.6% | -4.7% | 28.2µM* | 4.9 | 1.8%
Cc1ccc(S(=O)(=O)Oc2ccccc2-c2ccccc2)cc1 | u | 2.51µM* | 8.4% | x | -10.3 | -24.8%
CCCN1CCC(=O)N([C@H](COc2ccccc2)CC(C)C)CC1 | -57.6* | 1.3% | 1.3% | 1.6% | -39.1 | -2.0%
O=C(COc1ccccc1)Nc1ccccc1N1CCCCC1 | 0.0 | 11.2µM* | 4.0% | 1.5% | 2.8 | 19.8%
O=C(/C=C/c1ccc(F)cc1)Nc1nc2n(n1)C(c1ccc(Cl)cc1)C=C(c1ccccc1)N2 (centres undefined) | x | 10.8% | x | -3.0% | 2.0 | 42.2%
CCOC(=O)CCCCNCc1ccccc1 | -69.9* | 2.0% | 4.6% | 0.9% | -17.4 | 4.5%
O=C(Nc1ccccc1)c1nc[nH]c1C(=O)NCc1ccccc1 | 3.7 | u | 7.4% | 0.6% | 5.2 | -26.6%

Compound activity (PubChem)
